This passage reports potency estimated from few doses results from article PMC11062922 (Nature Chemical Biology, 2023).

One assay deals with PRKCI. Set-up: species or system human, MV4-11 + K-562 + COLO205 + SK-N-BE2 + OVCAR-8. The note with it: read-out: apparent Kd; compound concentrations:100 nM and 1000 nM (sheet 'Samples'); n = 1.
For a further assay, the system named is PIK3C2A. The arrangement: species or system human, MV4-11 + K-562 + COLO205 + SK-N-BE2 + OVCAR-8. Particulars: read-out: apparent Kd; compound concentrations: 100 nM and 1000 nM (sheet 'Samples'), CATDS: 5.6745724082573501E-2; n = 1.
A further assay has as its system PIK3C2B. Set-up: species or system human, MV4-11 + K-562 + COLO205 + SK-N-BE2 + OVCAR-8. Particulars: read-out: apparent Kd; compound concentrations: 100 nM and 1000 nM (sheet 'Samples'), CATDS: 8.3411679268076702E-2; n = 1.
In a further assay the test system is PRKD1. The arrangement: species or system human, MV4-11 + K-562 + COLO205 + SK-N-BE2 + OVCAR-8. Particulars: read-out: apparent Kd; compound concentrations:100 nM and 1000 nM (sheet 'Samples'); n = 1.
Another assay has as its system PRKD3. Set-up: species or system human, MV4-11 + K-562 + COLO205 + SK-N-BE2 + OVCAR-8. The note with it: read-out: apparent Kd; compound concentrations:100 nM and 1000 nM (sheet 'Samples'); n = 1.
The subject of another assay is PIP4K2C. The arrangement: species or system human, MV4-11 + K-562 + COLO205 + SK-N-BE2 + OVCAR-8. Particulars: read-out: apparent Kd; compound concentrations: 100 nM and 1000 nM (sheet 'Samples'), CATDS: 1; n = 1.
The next assay concerns RIOK2. The arrangement: species or system human, MV4-11 + K-562 + COLO205 + SK-N-BE2 + OVCAR-8. Particulars: read-out: apparent Kd, compound concentrations: 100 nM and 1000 nM (sheet 'Samples'), n = 1.
The next assay relates to TAOK1. Set-up: species or system human, MV4-11 + K-562 + COLO205 + SK-N-BE2 + OVCAR-8. Particulars: read-out: apparent Kd; compound concentrations: 100 nM and 1000 nM (sheet 'Samples'), CATDS: 1; n = 1.
The next assay relates to RPS6KB1. The arrangement: species or system human, MV4-11 + K-562 + COLO205 + SK-N-BE2 + OVCAR-8. Particulars: read-out: apparent Kd, n = 1.
For another assay, the target named is Q6ZSR9 (human, UniProt Q6ZSR9). Set-up: species or system MV4-11 + K-562 + COLO205 + SK-N-BE2 + OVCAR-8. Particulars: read-out: apparent Kd, n = 1.
Another assay relates to ACOX1. Particulars: read-out: apparent Kd, n = 1.
In another assay the test system is AKT3. Particulars: read-out: apparent Kd, n = 1.
The subject of the next assay is BTK. Particulars: read-out: apparent Kd, n = 1.
The subject of the next assay is CDC42. Particulars: read-out: apparent Kd, n = 1.
The test system of another assay is CDK7. The note with it: read-out: apparent Kd, n = 1.
The next assay relates to MAP3K2. Particulars: read-out: apparent Kd, n = 1.
A further assay has as its system PIK3CD. Particulars: read-out: apparent Kd, n = 1.
The subject of a further assay is PRKX;PRKY. Particulars: read-out: apparent Kd, n = 1.
The subject of the next assay is STK16. Particulars: read-out: apparent Kd, n = 1.
Another assay deals with TTN. The note with it: read-out: apparent Kd, n = 1.
The mark [1] stands for this setting: compound concentrations:100 nM and 1000 nM (sheet 'Samples').
Setting [2] is: compound concentrations:100 nM and 1000 nM (sheet 'Lestaurtinib' of Supplementary Table 1),run:Lestaurtinib_02339_R2,Plate:MR001.
Where [3] appears, read: compound concentrations:100 nM and 1000 nM (sheet 'Lestaurtinib' of Supplementary Table 1),run:Lestaurtinib_02422_R1,Plate:MR006.
Setting [4] is: compound concentrations:100 nM and 1000 nM (sheet 'Lestaurtinib' of Supplementary Table 1),run:Lestaurtinib_02487_R1,Plate:MR012.
The mark [5] stands for this setting: compound concentrations:100 nM and 1000 nM (sheet 'Lestaurtinib' of Supplementary Table 1),run:Lestaurtinib_02443_R3,Plate:MR009.

Where two headings read alike, the source gives them in different places.

Sequence of Q6ZSR9 (Q6ZSR9 whole entry, looked up): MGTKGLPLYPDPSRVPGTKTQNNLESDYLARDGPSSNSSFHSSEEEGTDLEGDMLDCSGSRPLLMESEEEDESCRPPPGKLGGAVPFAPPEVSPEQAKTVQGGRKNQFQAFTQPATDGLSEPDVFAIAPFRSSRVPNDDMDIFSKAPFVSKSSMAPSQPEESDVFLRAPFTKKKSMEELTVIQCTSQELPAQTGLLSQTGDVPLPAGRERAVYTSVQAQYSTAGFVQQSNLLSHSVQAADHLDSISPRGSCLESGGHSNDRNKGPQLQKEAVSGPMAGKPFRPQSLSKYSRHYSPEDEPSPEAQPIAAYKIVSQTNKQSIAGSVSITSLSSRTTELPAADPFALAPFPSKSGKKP

On to `CCn1c(-c2nonc2N)nc2ccccc21` [SB-693162], for which the potency estimated from few doses in the assay on PRKCI was 2.41 µM.

As for `Nc1ncc(-c2ccc3nccc(-c4ccncc4)c3c2)cc1S(=O)(=O)N1CCCCC1` [GSK1693850A], the potency estimated from few doses in the assay on PIK3C2A was 2.32 µM; in the assay with PIK3C2B, 0.483 µM.

For the compound `Cc1cccc(-c2nc(Nc3ccc4c(cnn4C)c3)c3ccccc3n2)n1` [GW876731X], the potency estimated from few doses in the assay with PRKD1 is 0.0928 µM; in the assay on PRKD3, 0.0328 µM.

Take `COc1cc(Nc2nccc(N3CCC(NC(=O)C(C)c4ccc(Cl)cc4)C3)n2)cc(OC)c1OC` (centres unmarked) [GSK1379757A]: the potency estimated from few doses in the assay on PIP4K2C was 1.64 µM.

Turning to `Cl.c1ccc(Oc2ccc(Nc3ncc(-c4ccccc4)o3)cc2)cc1` [GW641155A], the potency estimated from few doses in the assay on RIOK2 (CATDS: 1) was 2.14 µM.

For the compound `Cc1nnc(-c2ccc(C)c(-c3ccc(C(=O)Nc4ccc(NS(C)(=O)=O)cc4)cc3)c2)o1` [GW702865X], the potency estimated from few doses with TAOK1 was 1.62 µM.

Regarding `Nc1nonc1-c1nc2cnccc2n1C1CC1` [SB-736302], the potency estimated from few doses in the assay on RPS6KB1 (compound concentrations: 100 nM and 1000 nM (sheet 'Samples'), CATDS: 0.26812352090996999) was 0.794 µM.

Turning to `CCn1c(-c2nonc2N)nc2cnc(Oc3cccc(NC(=O)c4ccc(N(C)C)cc4)c3)cc21` [GSK248233A], the potency estimated from few doses with Q6ZSR9 (setting [1]) was 2.12 µM; with RPS6KB1 (setting [1]) it was 0.978 µM.

Consider `COc1ccc2ncn(-c3cc(O[C@H](C)c4ccccc4C(F)(F)F)c(C(N)=O)s3)c2c1` [GSK317315A], for which the potency estimated from few doses in the assay on RIOK2 (CATDS: 0.34769297632871299) was 1.94 µM.

Consider `O=C(NCCNc1ccnc(Nc2ccc(F)cc2)n1)Nc1ccc2c(c1)OCO2` [GSK1379882A], for which the potency estimated from few doses in the assay on TAOK1 was 1.25 µM.

Lestaurtinib: the potency estimated from few doses in the assay on ACOX1 (compound concentrations:100 nM and 1000 nM (sheet 'Lestaurtinib' of Supplementary Table 1),run:Lestaurtinib_02364_R2,Plate:MR002) is 1.36 µM; with ACOX1 (compound concentrations:100 nM and 1000 nM (sheet 'Lestaurtinib' of Supplementary Table 1),run:Lestaurtinib_02624_R1,Plate:MR020), 1.67 µM; in the assay on AKT3 (setting [2]) it was 1.91 µM; in the assay on AKT3 (compound concentrations:100 nM and 1000 nM (sheet 'Lestaurtinib' of Supplementary Table 1),run:Lestaurtinib_03172_R3,Plate:MR031), 1.54 µM; in the assay with BTK (setting [3]) it was 0.76 µM; in the assay on BTK (setting [4]) it was 0.385 µM. Moreover, the potency estimated from few doses in the assay on CDC42 (compound concentrations:100 nM and 1000 nM (sheet 'Lestaurtinib' of Supplementary Table 1),run:Lestaurtinib_02437_R1,Plate:MR007) is 1.44 µM; in the assay on CDC42 (compound concentrations:100 nM and 1000 nM (sheet 'Lestaurtinib' of Supplementary Table 1),run:Lestaurtinib_02765_R3,Plate:MR026), 1.44 µM; in the assay with CDK7 (setting [4]), 0.132 µM; in the assay with CDK7 (compound concentrations:100 nM and 1000 nM (sheet 'Lestaurtinib' of Supplementary Table 1),run:Lestaurtinib_02496_R2,Plate:MR013) it was 1.59 µM; with MAP3K2 (setting [2]), 2.13 µM; in the assay with MAP3K2 (setting [5]) it was 2.17 µM. For the same compound, the potency estimated from few doses in the assay on PIK3CD (setting [2]) is 0.19 µM; in the assay with PIK3CD (compound concentrations:100 nM and 1000 nM (sheet 'Lestaurtinib' of Supplementary Table 1),run:Lestaurtinib_02577_R3,Plate:MR016), 0.0124 µM; in the assay on PRKX;PRKY (setting [5]), 1.43 µM; in the assay with PRKX;PRKY (compound concentrations:100 nM and 1000 nM (sheet 'Lestaurtinib' of Supplementary Table 1),run:Lestaurtinib_02896_R3,Plate:MR030), 2.21 µM; in the assay with STK16 (setting [3]), 1.43 µM; in the assay with STK16 (compound concentrations:100 nM and 1000 nM (sheet 'Lestaurtinib' of Supplementary Table 1),run:Lestaurtinib_03260_R1,Plate:MR033) it was 1.34 µM. For the same compound, the potency estimated from few doses with TTN (compound concentrations:100 nM and 1000 nM (sheet 'Lestaurtinib' of Supplementary Table 1),run:Lestaurtinib_02364_R1,Plate:MR002) was 1.91 µM; in the assay on TTN (compound concentrations:100 nM and 1000 nM (sheet 'Lestaurtinib' of Supplementary Table 1),run:Lestaurtinib_02606_R2,Plate:MR019) it was 0.737 µM.

In the case of `Cc1cccc(-c2n[nH]cc2-c2ccc3ncccc3n2)n1` [GW786460X], the potency estimated from few doses with PRKD3 is 0.64 µM.

For the compound `COC[C@H](NC1=NC(=O)/C(=C/c2ccc3ncccc3c2)S1)c1ccccc1` [RO4595946-000], the potency estimated from few doses in the assay with Q6ZSR9 (compound concentrations: 100 nM and 1000 nM (sheet 'Samples'), CATDS: 1) is 1.58 µM.
